# In PubChem BioAssay AID1159580 (chemical genetic matrix, 2015):
# “And” between values parts separate entries of the source, which are not always exact repeats. Equal values may be shown once. The campaign covered roughly 5,500 compounds. About 2,000 (36%) were called active. Inconclusive results (about 18%) are left out. This is one part of the list. Values without a mark were called inactive. Rule as the data show it: active = normalized growth mostly below about 0.91 (no sharp cut-off); inconclusive = no clear call, values can overlap the other calls; inactive = mostly above about 0.92.
# Assay: chemical genetic growth profiling, strain panel (AID 1159580);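 also: tested at 20 µM; growth read once vehicle control cultures reached saturation at 30 °C; 1 = growth at the plate median or of vehicle wells; lower values mean less growth of the strain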
# Conditions: S. cerevisiae deletion strains, growth OD
compound,measurement,setting,value
COc1c(N2CCNC(C)C2)c(F)cc2c(=O)c(C(=O)O)cn(C3CC3)c12 (stereo unspecified),normalized growth,"locus YAL013W, strain DEP1, active compounds read low",0.984
same,normalized growth,"locus YAL021C, strain ccr4, active compounds read low",0.972
same,normalized growth,"locus YAL026C, strain drs2, active compounds read low",0.955
same,normalized growth,"locus YAL030W, strain snc1, active compounds read low",0.985
same,normalized growth,"locus YBL061C, strain skt5, active compounds read low",0.992
same,normalized growth,"locus YBR009C, strain hhf1, active compounds read low",0.968
same,normalized growth,"locus YBR021W, strain FUR4, active compounds read low",0.951
same,normalized growth,"locus YBR023C, strain chs3, active compounds read low",0.982
same,normalized growth,"locus YBR171W, strain sec66, active compounds read low",0.985
same,normalized growth,"locus YBR229C, strain ROT2, active compounds read low",1.01
same,normalized growth,"locus YBR231C, strain swc5, active compounds read low",0.985
same,normalized growth,"locus YBR279W, strain paf1, active compounds read low",0.986
same,normalized growth,"locus YCL011C, strain gbp2, active compounds read low",0.966
same,normalized growth,"locus YCL016C, strain dcc1, active compounds read low",0.899 (active)
same,normalized growth,"locus YCL029C, strain bik1, active compounds read low",1.01
same,normalized growth,"locus YCL061C, strain MRC1, active compounds read low",0.957
same,normalized growth,"locus YCL069W, strain vba3, active compounds read low",0.994
same,normalized growth,"locus YCR088W, strain abp1, active compounds read low",0.973
same,normalized growth,"locus YDL005C, strain med2, active compounds read low",0.998
same,normalized growth,"locus YDL035C, strain GPR1, active compounds read low",1
same,normalized growth,"locus YDL040C, strain nat1, active compounds read low",0.984
same,normalized growth,"locus YDL074C, strain BRE1, active compounds read low",0.965
same,normalized growth,"locus YDL101C, strain DUN1, active compounds read low",1.01
same,normalized growth,"locus YDL134C, strain PPH21, active compounds read low",1.02
same,normalized growth,"locus YDL185W, strain tfp1, active compounds read low",1.01
same,normalized growth,"locus YDL192W, strain arf1, active compounds read low",1.02
same,normalized growth,"locus YDR001C, strain nth1, active compounds read low",0.976
same,normalized growth,"locus YDR069C, strain doa4, active compounds read low",0.99
same,normalized growth,"locus YDR101C, strain arx1, active compounds read low",0.993
same,normalized growth,"locus YDR137W, strain rgp1, active compounds read low",0.883
same,normalized growth,"locus YDR150W, strain NUM1, active compounds read low",1.02
same,normalized growth,"locus YDR159W, strain sac3, active compounds read low",0.867
same,normalized growth,"locus YDR162C, strain NBP2, active compounds read low",1.01
same,normalized growth,"locus YDR195W, strain ref2",1
same,normalized growth,"locus YDR297W, strain sur2, active compounds read low",0.982
same,normalized growth,"locus YDR318W, strain mcm21, active compounds read low",1
same,normalized growth,"locus YDR334W, strain swr1, active compounds read low",0.981
same,normalized growth,"locus YDR335W, strain msn5, active compounds read low",0.972
same,normalized growth,"locus YDR388W, active compounds read low",0.993
same,normalized growth,"locus YDR392W, strain spt3, active compounds read low",0.797
same,normalized growth,"locus YDR502C, strain sam2, active compounds read low",0.996
same,normalized growth,"locus YEL003W, strain gim4, active compounds read low",0.969
same,normalized growth,"locus YEL037C, strain rad23, active compounds read low",0.981
same,normalized growth,"locus YEL061C, strain CIN8 (second series), active compounds read low",0.979
same,normalized growth,"locus YEL061C, strain CIN8, active compounds read low",1.01
same,normalized growth,"locus YER015W, strain faa2, active compounds read low",0.968
same,normalized growth,"locus YER016W, strain bim1, active compounds read low",0.985
same,normalized growth,"locus YER110C, active compounds read low",1.01
same,normalized growth,"locus YER111C, strain swi4, active compounds read low",0.997
same,normalized growth,"locus YER155C, strain BEM2 (second series), active compounds read low",0.976
same,normalized growth,"locus YER155C, strain BEM2, active compounds read low",1.01
same,normalized growth,"locus YER167W, strain BCK2, active compounds read low",0.997
same,normalized growth,"locus YFR010W, strain ubp6, active compounds read low",0.993
same,normalized growth,"locus YGL078C, strain dbp3, active compounds read low",0.995
same,normalized growth,"locus YGL086W, strain mad1, active compounds read low",0.997
same,normalized growth,"locus YGL167C, strain pmr1, active compounds read low",1
same,normalized growth,"locus YGL173C, strain kem1, active compounds read low",0.983
same,normalized growth,"locus YGL227W, strain vid30, active compounds read low",0.978
same,normalized growth,"locus YGL240W, strain doc1, active compounds read low",0.973
same,normalized growth,"locus YGL248W, strain PDE1, active compounds read low",1.01
same,normalized growth,"locus YGL253W, strain hxk2, active compounds read low",0.989
same,normalized growth,"locus YGR078C, strain PAC10, active compounds read low",1.01
same,normalized growth,"locus YGR135W, strain pre9, active compounds read low",0.989
same,normalized growth,"locus YGR229C, strain SMI1, active compounds read low",0.886
same,normalized growth,"locus YGR252W, strain gcn5, active compounds read low",0.978
same,normalized growth,"locus YHR013C, strain ard1, active compounds read low",0.919
same,normalized growth,"locus YHR027C, strain rpn1, active compounds read low",0.984
same,normalized growth,"locus YHR030C, strain SLT2, active compounds read low",1 and 0.99
same,normalized growth,"locus YHR079C, strain IRE1 (second series), active compounds read low",1
same,normalized growth,"locus YHR079C, strain IRE1, active compounds read low",1.02
same,normalized growth,"locus YHR094C, strain hxt1, active compounds read low",0.992
same,normalized growth,"locus YHR129C, strain ARP1, active compounds read low",1
same,normalized growth,"locus YHR142W, strain chs7, active compounds read low",0.954
same,normalized growth,"locus YHR200W, strain rpn10, active compounds read low",0.991
same,normalized growth,"locus YIL066C, strain RNR3, active compounds read low",1.02
same,normalized growth,"locus YIL073C, strain SPO22, active compounds read low",0.967
same,normalized growth,"locus YIL125W, strain kgd1, active compounds read low",1
same,normalized growth,"locus YIR030C, strain dcg1, active compounds read low",0.997
same,normalized growth,"locus YJL092W, strain hpr5, active compounds read low",0.961
same,normalized growth,"locus YJL095W, strain BCK1 (second series), active compounds read low",1
same,normalized growth,"locus YJL095W, strain BCK1, active compounds read low",0.936 and 1.02
same,normalized growth,"locus YJL115W, strain asf1, active compounds read low",0.948
same,normalized growth,"locus YJL129C, strain trk1, active compounds read low",0.96
same,normalized growth,"locus YJL134W, strain LCB3, active compounds read low",1.01
same,normalized growth,"locus YJL154C, strain vps35, active compounds read low",0.993
same,normalized growth,"locus YJL164C, strain tpk1, active compounds read low",0.969
same,normalized growth,"locus YJL166W, strain qcr8, active compounds read low",1
same,normalized growth,"locus YJL168C, strain set2, active compounds read low",1
same,normalized growth,"locus YJL187C, strain SWE1 (second series), active compounds read low",1.02
same,normalized growth,"locus YJR043C, strain POL32, active compounds read low",0.911
same,normalized growth,"locus YJR066W, strain TOR1, active compounds read low",0.94
